From PubChem BioAssay (NCI)
The panel holds about 83,000 compounds, 20% with a hit somewhere; the sample as a whole holds those more often.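 Cell lines were cultured in 96-well plates, exposed to a single compound concentration, and assessed for percent growth 48 hours later.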 Values without a mark were called inactive. Activity calls are given as the source filed them. The calls were made as follows: active = growth percent below 10; inactive = the rest.

Legend:
Assay in all cases: NCI-60 one-dose screen, 48 h (100 = growth as untreated, 0 = no growth, -100 = all killed)
Settings in all cases: 10 µM unless noted
SR leukemia = system: SR leukemia
RPMI-8226 leukemia = system: RPMI-8226 leukemia
OVCAR-8 ovarian = system: OVCAR-8 ovarian
OVCAR-5 ovarian = system: OVCAR-5 ovarian
OVCAR-4 ovarian = system: OVCAR-4 ovarian
SK-OV-3 ovarian = system: SK-OV-3 ovarian
IGROV1 ovarian = system: IGROV1 ovarian
OVCAR-3 ovarian = system: OVCAR-3 ovarian
HS 578T breast = system: HS 578T breast
NCI/ADR-RES ovarian = system: NCI/ADR-RES ovarian

SMILES | growth (SR leukemia) | growth (RPMI-8226 leukemia) | growth (OVCAR-8 ovarian) | growth (OVCAR-5 ovarian) | growth (OVCAR-4 ovarian) | growth (SK-OV-3 ovarian) | growth (IGROV1 ovarian) | growth (OVCAR-3 ovarian) | growth (HS 578T breast) | growth (NCI/ADR-RES ovarian)
FC(F)(F)c1[nH]ncc1-c1nc2c(N3CCCCC3)cc3[nH]ncc3c2c2c1CCCC2 | -4.82% (active) | -6.13% (active) | 7.14% (active) | 6.62% (active) | 24.3% | -25% (active) | -8.41% (active) | -2.67% (active) | -11.8% (active) | 44.8%
CC1=CCC[C@@H]2C1(C)CC[C@H](C)[C@@]2(C)CC1=CC(=O)C(SC(C)(C)C)=CC1=O (stereo not given in full) | 74% | 64.7% | 91.8% | 68% | 88.5% | 106% | 99.4% | 84.9% | 85% | 84.8%
COc1cc2c(c(OC)c1OC)C(=O)N[C@@H]1[C@@H](O)[C@@H](O)[C@H](O)C[C@@H]21 | 95.6% | 102% | 97.3% | 106% | 107% | 99.9% | 111% | 112% | 108% | 108%
COc1cc(C(=O)/C=C/c2ccc(N3CCN(C)CC3)cc2)cc(OC)c1OC | 91.2% | 107% | 98% | 96.5% | 101% | 100% | 94.8% | 98.6% | 94.3% | 95.2%
COc1ccc2cc(-c3ccc(-c4ccc(C(=N)N)s4)s3)ccc2c1 | -14.5% (active) | -20.9% (active) | -32.6% (active) | -33% (active) | -45.6% (active) | 97.2% | 63% | -61.1% (active) | 90.3% | -43% (active)
Cc1cc(C)c(-c2c(O)c(Br)c(-c3c(C)cc(C)c(Br)c3C)c(O)c2Br)c(C)c1Br | 18.5% | 26.3% | 2.91% (active) | 64.9% | 23.7% | 46.7% | -29.9% (active) | -24.1% (active) | 41.5% | 44.1%
C=CCn1c(SCC(=O)Nc2ccc(C(=O)/C=C/c3cc(OC)c(OC)c(OC)c3)cc2)nnc1-c1cc(-c2ccc(OC)cc2)nc2ccccc12 | 50.9% | 55.5% | 72.8% | 105% | 90% | 98% | 98.5% | 93.4% | 90.4% | 96.4%
COc1ccc(NC(=O)c2cccc(C3CCc4c(cc(OC)c(OC)c4OC)O3)c2)cc1 (stereo not given) | 5.23% (active) | -24.2% (active) | 35.1% | 64.8% | 53.1% | 26.8% | 37.6% | 6.25% (active) | 22% | 8.7% (active)
O=P(O)(O)OCC1OC(n2cnc3c(NCc4ccccc4)ncnc32)C(O)C1O (stereo not given) | 41.7% | 29.5% | 11.5% | 57.7% | 25.5% | 9.33% (active) | 1.31% (active) | -66.7% (active) | 28.2% | 29.7%
Cn1cc(/C=C2/C(=O)Nc3ccccc32)c2ccccc21 | 94.9% | 60.5% | 95.5% | 106% | 86.2% | 90.4% | 85.1% | 90.2% | 89.3% | 84.7%
N#C/C(=C\c1ccc(-c2ccc(Cl)cc2)o1)c1ccc(Cl)cc1 | 59.6% | 44.8% | 58.4% | 68.1% | -14.1% (active) | 75.5% | 23.6% | 56.4% | 29.8% | 60%
O=C(O)CCCn1c(SCc2c(Cl)cccc2Cl)nc2ccsc2c1=O | 9.9% (active) | 19.2% | 28.8% | 50.7% | 70.7% | 34.3% | 44.9% | -20.4% (active) | 11.9% | 4.6% (active)
Cc1ccc(-c2csc(NC(=O)N3CCN(c4cc5c(cc4F)c(=O)c(C(=O)O)cn5C4CC4)CC3)n2)cc1 | 18.2% | 4.84% (active) | 7.72% (active) | 23.2% | 33.5% | -11.6% (active) | 17% | 7.6% (active) | 38.6% | 21.8%
Cc1cscc(C)c1=S | 72.9% | 103% | 83.3% | 67.5% | 113% | 98.9% | 77% | 121% | 122% | 71.1%
N=C(N)c1ccc(-c2ccc(-c3ccc(F)cc3)s2)s1 | -32.6% (active) | -18.6% (active) | -54.7% (active) | -28.8% (active) | -23.8% (active) | 80.5% | -27.5% (active) | -57.8% (active) | 84.6% | -33.3% (active)
CN(CCC#N)c1ccc(/C=C2\NC(=O)NC2=O)cc1 | 102% | 110% | 111% | 98.7% | 102% | 105% | 105% | 121% | 88.8% | 93.2%
CCCCCn1sc(=O)n(Cc2ccc(CNC(=O)OCc3ccc4c(Cl)cc(Cl)c(O)c4n3)cc2)c1=O | 64.3% | 60.6% | 42.3% | 90% | 66.4% | 96% | 53.5% | 69.8% | 70.9% | 9.85% (active)
N=c1sc(Cc2cc(Cl)ccc2Cl)cn1CC(=O)c1ccccc1 | 27.4% | 70.4% | 62.6% | 47.8% | 56.5% | 67.9% | 35.6% | 45.4% | 59.2% | 36%
COc1cc(C(=O)C(=O)c2cc(OC)c(O)c(OC)c2)cc(OC)c1O | 103% | 91.3% | 102% | 97% | 101% | 103% | 117% | 103% | 110% | 101%
C=CCn1c(SCC(=O)Nc2ccc(C(=O)/C=C/c3ccc(OC)cc3)cc2)nnc1-c1ccccc1 | 85.3% | 5.8% (active) | 101% | 82.7% | 77.4% | 106% | 84.9% | 89.5% | 100% | 89.1%
CN1CCN(Cc2ccc(NC(=O)c3cncc(C#Cc4cnn5ccccc45)c3)cc2C(F)(F)F)CC1 | -21.2% (active) | -17.5% (active) | 9.77% (active) | 4.3% (active) | -2.15% (active) | 15.5% | 3.17% (active) | 0.315% (active) | -15.4% (active) | -6.37% (active)
COc1cc2c3c(n(CCCCNCCCn4c5c(c6cc(OC)c(OC)cc6c4=O)C(=O)c4cc6c(cc4-5)OCO6)c(=O)c2cc1OC)-c1cc2c(cc1C3=O)OCO2 | 66.6% | 105% | 101% | 98.6% | 102% | 96.3% | 95% | 98.7% | 104% | 98.6%
CCCCn1sc(=O)n(Cc2ccc(CNC(=O)OCc3ccc4c(Br)cc(Br)c(O)c4n3)cc2)c1=O | 5.73% (active) | 18.7% | 13.7% | 52% | 51.7% | 34.6% | 15.7% | -0.408% (active) | 18.6% | 9.82% (active)
C=C1C(=O)O[C@H]2[C@H]1CC/C(CNC(=O)c1cc3ccccc3[nH]1)=C\CC[C@@]1(C)O[C@@H]21 | -37.4% (active) | -29% (active) | -26.2% (active) | -46% (active) | -7.16% (active) | 68% | -26.3% (active) | -93.8% (active) | 42.7% | 22.4%
N=C(N)c1ccc(-c2ccc(-c3ccc(Cl)cc3)o2)o1 | -28.8% (active) | -6.54% (active) | -55.4% (active) | 3.3% (active) | 46.2% | 81.2% | 37.7% | -86.1% (active) | 78.6% | -50.6% (active)
CC1O[C@@H]2C[C@@](O)([C@H]1O)n1c3ccccc3c3c4c(c5c6ccccc6n2c5c31)C(=O)NC4=O (stereo not given in full) | 32% | 55.3% | 63.3% | 72.8% | 66.8% | 48.4% | 67.6% | 55.4% | 82.6% | 80.7%
